# Test results reported in publication PMC7862700, “An all-to-all approach to the identification of sequence-specific readers for epigenetic DNA modifications on cytosine”.
# Legend:
# Assay in all cases: DAPPL (digital affinity profiling via proximity ligation, sequencing); 10 mM Tris-HCl pH 7.5, 50 mM NaCl, 1 mM DTT, 4% glycerol, room temperature, 30 min; GST-TFs on glutathione beads, 16-mer random dsDNA library, 0.1% formaldehyde crosslink after washing; high values mean tight binding
# FEV = target: T1, FEV (Homo sapiens, UniProt Q99581 1-238); details: protein: recombinant; tags: N-terminal GST; dsDNA, one strand shown
# T1 sequence: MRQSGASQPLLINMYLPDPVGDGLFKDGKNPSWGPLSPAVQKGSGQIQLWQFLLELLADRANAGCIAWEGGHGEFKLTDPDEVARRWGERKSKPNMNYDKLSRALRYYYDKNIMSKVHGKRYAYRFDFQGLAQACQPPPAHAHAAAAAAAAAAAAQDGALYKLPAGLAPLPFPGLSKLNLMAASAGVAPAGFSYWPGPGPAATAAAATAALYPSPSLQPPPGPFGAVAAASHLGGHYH
# How it was run: (§1)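 After expression in yeast as GST fusions, human transcription factors were bound to glutathione beads, DNA-barcoded and mixed with a tag-only sample. The pools were incubated with 200 nmole of a 16-mer random double-stranded DNA library in Tris/NaCl/DTT/glycerol buffer (30 min, room temperature), washed and crosslinked with 0.1% formaldehyde. Proximity ligation with BsaI/T4 ligase ran for 1 h at 37 °C, before PCR amplification and sequencing on an Illumina NextSeq500. Binding signal is a hexamer's read frequency for a factor divided by its frequency for the tag-only sample.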
# ETV5 = ETV5 (Homo sapiens, UniProt P41161 1-510); details: protein: recombinant; tags: N-terminal GST; dsDNA, one strand shown
# ETV5, sequence (P41161 whole entry): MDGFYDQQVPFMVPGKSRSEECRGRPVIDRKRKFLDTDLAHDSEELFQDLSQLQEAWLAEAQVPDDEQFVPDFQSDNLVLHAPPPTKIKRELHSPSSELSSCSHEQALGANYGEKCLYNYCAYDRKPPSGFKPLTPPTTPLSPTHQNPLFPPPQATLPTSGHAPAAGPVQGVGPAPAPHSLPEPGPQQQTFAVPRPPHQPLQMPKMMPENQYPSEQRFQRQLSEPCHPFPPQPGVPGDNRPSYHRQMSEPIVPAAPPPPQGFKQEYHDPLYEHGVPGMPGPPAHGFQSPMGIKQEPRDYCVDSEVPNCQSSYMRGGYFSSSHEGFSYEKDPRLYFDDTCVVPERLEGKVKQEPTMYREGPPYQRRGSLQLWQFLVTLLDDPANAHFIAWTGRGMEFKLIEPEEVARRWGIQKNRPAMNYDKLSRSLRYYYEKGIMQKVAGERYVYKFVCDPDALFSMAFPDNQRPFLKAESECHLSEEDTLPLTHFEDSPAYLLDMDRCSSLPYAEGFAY
# How it was run: as §1
# HSF1 = HSF1 (Homo sapiens, UniProt Q00613 1-529); details: protein: recombinant; tags: N-terminal GST; chain copies: 3; dsDNA, one strand shown
# HSF1, sequence (Q00613 whole entry): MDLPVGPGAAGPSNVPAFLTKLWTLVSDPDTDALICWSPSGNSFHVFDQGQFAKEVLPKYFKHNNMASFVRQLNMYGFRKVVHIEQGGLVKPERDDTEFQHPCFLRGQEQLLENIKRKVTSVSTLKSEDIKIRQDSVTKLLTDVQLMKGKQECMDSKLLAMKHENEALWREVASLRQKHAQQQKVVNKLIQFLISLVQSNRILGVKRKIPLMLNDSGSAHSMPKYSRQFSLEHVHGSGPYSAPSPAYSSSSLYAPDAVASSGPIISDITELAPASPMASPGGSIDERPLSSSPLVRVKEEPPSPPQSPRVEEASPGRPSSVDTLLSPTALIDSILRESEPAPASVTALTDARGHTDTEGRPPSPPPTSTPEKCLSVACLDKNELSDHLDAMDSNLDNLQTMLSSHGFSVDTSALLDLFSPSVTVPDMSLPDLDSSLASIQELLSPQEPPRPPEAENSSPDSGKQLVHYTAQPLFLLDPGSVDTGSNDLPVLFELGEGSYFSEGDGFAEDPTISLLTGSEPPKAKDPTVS
# How it was run: as §1
# SPIC = target: T2, SPIC (Homo sapiens, UniProt Q8N5J4 1-248); details: protein: recombinant; tags: N-terminal GST; dsDNA, one strand shown
# T2 sequence: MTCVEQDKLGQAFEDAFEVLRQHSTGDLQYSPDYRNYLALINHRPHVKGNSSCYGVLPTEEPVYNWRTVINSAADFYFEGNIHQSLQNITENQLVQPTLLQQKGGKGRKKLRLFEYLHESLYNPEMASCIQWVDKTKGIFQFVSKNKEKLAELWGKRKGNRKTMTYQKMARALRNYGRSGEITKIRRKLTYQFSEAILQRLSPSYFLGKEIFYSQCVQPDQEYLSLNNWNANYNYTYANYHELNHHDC
# How it was run: as §1
# ELF4 = ELF4 (Homo sapiens, UniProt Q99607 1-663); details: protein: recombinant; tags: N-terminal GST; dsDNA, one strand shown
# ELF4, sequence (Q99607 whole entry): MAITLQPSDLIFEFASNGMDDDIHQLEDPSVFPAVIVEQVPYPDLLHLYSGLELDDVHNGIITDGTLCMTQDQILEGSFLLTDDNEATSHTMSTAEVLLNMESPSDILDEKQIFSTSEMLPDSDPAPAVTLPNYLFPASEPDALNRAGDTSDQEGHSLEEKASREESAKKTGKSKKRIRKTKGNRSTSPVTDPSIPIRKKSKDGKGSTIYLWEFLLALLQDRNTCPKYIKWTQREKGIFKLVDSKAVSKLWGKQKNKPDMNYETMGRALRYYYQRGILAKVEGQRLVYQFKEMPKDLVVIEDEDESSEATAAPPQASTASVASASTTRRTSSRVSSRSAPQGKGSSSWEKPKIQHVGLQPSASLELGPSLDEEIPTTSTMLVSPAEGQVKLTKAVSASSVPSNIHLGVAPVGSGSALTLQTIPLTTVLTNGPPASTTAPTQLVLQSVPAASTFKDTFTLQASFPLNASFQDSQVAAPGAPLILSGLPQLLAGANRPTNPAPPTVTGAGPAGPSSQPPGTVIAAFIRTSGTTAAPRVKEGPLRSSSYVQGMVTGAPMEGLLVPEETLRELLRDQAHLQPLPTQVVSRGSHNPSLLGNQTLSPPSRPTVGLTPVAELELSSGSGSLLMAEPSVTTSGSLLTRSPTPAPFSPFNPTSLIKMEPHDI
# How it was run: as §1
# ELK4 = target: T3, ELK4 (Homo sapiens, UniProt P28324-2 1-405); details: protein: recombinant; tags: N-terminal GST; dsDNA, one strand shown
# T3 sequence: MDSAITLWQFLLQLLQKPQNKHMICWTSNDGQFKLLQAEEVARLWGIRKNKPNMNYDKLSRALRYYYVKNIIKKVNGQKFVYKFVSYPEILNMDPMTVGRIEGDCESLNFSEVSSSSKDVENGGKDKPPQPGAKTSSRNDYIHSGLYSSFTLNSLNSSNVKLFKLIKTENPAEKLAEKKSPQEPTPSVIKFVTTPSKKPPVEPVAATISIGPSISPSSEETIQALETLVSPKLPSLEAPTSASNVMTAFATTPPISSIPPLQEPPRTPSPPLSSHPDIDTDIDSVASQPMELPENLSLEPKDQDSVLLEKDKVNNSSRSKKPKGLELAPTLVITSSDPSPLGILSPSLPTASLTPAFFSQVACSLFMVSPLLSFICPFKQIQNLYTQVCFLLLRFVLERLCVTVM
# How it was run: as §1
# ETV2 = target: T4, ETV2 (Homo sapiens, UniProt O00321 1-342); details: protein: recombinant; tags: N-terminal GST; dsDNA, one strand shown
# T4 sequence: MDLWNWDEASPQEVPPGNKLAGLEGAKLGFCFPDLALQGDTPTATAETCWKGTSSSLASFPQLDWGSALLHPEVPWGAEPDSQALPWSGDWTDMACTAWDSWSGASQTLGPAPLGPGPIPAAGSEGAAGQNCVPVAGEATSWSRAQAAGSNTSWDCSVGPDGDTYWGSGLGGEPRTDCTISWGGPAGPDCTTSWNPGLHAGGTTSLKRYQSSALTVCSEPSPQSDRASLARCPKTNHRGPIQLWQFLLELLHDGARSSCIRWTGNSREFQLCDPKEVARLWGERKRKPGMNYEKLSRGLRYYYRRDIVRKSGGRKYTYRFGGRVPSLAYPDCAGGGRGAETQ
# How it was run: as §1
# ELF3 = target: T5, ELF3 (Homo sapiens, UniProt P78545 1-371); details: protein: recombinant; tags: N-terminal GST; dsDNA, one strand shown
# T5 sequence: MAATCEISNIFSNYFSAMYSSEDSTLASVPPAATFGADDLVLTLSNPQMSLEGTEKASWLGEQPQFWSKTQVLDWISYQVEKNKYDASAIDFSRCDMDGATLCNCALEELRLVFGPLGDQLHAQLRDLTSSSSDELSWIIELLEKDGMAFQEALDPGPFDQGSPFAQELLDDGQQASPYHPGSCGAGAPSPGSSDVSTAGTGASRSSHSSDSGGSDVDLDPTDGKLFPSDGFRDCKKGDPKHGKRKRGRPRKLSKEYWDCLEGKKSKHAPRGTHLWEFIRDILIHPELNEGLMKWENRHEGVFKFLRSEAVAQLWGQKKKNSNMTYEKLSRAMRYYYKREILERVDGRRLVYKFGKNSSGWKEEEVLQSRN
# How it was run: as §1
# CRX = CRX (Homo sapiens, UniProt O43186 1-299); details: protein: recombinant; tags: N-terminal GST; dsDNA, one strand shown
# CRX, sequence (O43186 whole entry): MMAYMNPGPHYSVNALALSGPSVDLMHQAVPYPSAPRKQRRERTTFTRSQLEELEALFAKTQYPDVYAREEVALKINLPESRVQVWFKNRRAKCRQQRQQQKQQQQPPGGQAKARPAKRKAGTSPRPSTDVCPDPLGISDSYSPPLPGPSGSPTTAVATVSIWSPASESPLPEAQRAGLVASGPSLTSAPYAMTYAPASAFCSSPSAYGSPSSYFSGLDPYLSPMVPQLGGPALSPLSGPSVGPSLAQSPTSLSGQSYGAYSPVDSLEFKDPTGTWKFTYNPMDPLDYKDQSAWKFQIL
# How it was run: as §1
# ETV1 = ETV1 (Homo sapiens, UniProt P50549 1-477); details: protein: recombinant; tags: N-terminal GST; dsDNA, one strand shown
# ETV1, sequence (P50549 whole entry): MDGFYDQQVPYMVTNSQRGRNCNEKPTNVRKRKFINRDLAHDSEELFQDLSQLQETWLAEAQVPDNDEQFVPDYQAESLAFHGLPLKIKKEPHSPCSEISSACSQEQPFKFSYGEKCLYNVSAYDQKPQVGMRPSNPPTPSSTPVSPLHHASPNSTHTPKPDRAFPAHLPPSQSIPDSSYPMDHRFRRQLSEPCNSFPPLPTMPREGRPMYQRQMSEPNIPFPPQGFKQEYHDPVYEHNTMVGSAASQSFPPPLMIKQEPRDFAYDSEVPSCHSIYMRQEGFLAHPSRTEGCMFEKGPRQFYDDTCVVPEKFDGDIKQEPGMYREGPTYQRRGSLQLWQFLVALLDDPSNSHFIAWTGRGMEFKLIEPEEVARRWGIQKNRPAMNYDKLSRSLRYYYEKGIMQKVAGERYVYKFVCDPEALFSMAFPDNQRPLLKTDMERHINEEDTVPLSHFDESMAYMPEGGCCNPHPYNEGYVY
# How it was run: as §1
# ERF = target: T6, ERF (Homo sapiens, UniProt P50548 1-548); details: protein: recombinant; tags: N-terminal GST; dsDNA, one strand shown
# T6 sequence: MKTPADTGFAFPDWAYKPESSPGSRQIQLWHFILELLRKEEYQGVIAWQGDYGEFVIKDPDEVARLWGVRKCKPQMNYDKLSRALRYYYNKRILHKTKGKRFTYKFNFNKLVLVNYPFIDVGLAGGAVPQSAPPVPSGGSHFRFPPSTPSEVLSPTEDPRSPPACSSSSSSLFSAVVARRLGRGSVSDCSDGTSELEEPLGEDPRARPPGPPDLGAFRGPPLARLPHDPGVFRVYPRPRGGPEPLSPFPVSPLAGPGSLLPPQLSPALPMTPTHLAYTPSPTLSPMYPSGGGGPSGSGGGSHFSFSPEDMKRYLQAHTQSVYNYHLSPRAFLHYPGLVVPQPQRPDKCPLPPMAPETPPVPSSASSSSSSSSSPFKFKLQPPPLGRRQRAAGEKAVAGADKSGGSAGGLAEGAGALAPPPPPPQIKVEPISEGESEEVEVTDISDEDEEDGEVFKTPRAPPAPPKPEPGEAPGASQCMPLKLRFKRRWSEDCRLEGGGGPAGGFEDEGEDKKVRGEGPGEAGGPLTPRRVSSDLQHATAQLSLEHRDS
# How it was run: as §1
# ETV3L = target: T7, ETV3L (Homo sapiens, UniProt Q6ZN32 1-361); details: protein: recombinant; tags: N-terminal GST; dsDNA, one strand shown
# T7 sequence: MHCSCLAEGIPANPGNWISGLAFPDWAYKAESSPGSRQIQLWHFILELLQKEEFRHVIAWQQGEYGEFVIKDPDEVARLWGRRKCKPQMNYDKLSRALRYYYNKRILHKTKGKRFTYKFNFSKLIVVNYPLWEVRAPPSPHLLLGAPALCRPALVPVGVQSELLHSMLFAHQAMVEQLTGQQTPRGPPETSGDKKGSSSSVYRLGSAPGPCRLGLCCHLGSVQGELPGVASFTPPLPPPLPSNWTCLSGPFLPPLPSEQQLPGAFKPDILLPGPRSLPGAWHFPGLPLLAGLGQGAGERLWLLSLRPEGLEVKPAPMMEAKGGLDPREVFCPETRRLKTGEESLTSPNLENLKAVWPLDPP
# How it was run: as §1
# ETS2 = target: T8, ETS2 (Homo sapiens, UniProt P15036 1-469); details: protein: recombinant; tags: N-terminal GST; dsDNA, one strand shown
# T8 sequence: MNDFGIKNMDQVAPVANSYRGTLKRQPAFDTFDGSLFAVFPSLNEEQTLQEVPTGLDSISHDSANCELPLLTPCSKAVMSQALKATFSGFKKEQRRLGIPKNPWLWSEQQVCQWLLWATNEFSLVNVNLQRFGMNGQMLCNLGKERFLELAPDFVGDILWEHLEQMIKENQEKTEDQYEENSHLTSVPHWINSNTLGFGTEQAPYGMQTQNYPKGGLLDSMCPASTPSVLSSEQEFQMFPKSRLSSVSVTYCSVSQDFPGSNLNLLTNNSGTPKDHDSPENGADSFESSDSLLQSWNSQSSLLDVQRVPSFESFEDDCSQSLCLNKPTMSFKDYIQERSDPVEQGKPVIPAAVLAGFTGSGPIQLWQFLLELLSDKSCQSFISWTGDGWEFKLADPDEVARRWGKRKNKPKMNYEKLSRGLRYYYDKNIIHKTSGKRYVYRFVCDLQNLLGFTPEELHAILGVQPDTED
# How it was run: as §1
# SPDEF = target: T9, SPDEF (Homo sapiens, UniProt O95238 1-335); details: protein: recombinant; tags: N-terminal GST; dsDNA, one strand shown
# T9 sequence: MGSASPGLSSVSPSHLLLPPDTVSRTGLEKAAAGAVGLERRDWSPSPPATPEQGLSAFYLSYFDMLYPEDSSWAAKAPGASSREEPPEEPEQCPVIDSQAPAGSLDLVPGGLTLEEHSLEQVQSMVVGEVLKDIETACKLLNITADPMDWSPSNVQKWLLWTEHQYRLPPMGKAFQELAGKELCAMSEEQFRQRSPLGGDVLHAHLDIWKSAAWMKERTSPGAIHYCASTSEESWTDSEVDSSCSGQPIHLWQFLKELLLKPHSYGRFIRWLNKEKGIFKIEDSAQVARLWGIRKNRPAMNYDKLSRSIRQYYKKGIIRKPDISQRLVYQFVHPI
# How it was run: as §1
# ETV7 = target: T10, ETV7 (Homo sapiens, UniProt Q9Y603 1-341); details: protein: recombinant; tags: N-terminal GST; dsDNA, one strand shown
# T10 sequence: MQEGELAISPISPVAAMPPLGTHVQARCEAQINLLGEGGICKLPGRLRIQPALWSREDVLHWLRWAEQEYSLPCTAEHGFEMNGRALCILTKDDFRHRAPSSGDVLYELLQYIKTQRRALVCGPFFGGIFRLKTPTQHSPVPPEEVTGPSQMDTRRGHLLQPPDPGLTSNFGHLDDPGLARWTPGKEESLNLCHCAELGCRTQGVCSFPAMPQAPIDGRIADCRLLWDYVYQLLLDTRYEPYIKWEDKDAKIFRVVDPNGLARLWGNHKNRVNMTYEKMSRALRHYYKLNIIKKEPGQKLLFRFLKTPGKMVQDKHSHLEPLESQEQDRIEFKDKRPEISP
# How it was run: as §1
# ELF5 = target: T11, ELF5 (Homo sapiens, UniProt Q9UKW6-2 1-255); details: protein: recombinant; tags: N-terminal GST; dsDNA, one strand shown
# T11 sequence: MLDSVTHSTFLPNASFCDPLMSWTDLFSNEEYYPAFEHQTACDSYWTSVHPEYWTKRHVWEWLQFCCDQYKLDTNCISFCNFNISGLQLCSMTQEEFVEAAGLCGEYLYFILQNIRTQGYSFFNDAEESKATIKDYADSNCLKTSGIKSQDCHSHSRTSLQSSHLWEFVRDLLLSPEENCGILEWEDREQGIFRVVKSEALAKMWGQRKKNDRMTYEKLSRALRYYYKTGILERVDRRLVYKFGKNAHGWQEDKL
# How it was run: as §1
# ETV3 = target: T12, ETV3 (Homo sapiens, UniProt P41162-2 1-143); details: protein: recombinant; tags: N-terminal GST; dsDNA, one strand shown
# T12 sequence: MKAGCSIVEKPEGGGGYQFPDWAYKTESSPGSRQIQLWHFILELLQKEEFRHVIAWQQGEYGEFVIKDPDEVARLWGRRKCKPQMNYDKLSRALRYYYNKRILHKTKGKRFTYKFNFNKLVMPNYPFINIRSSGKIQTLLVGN
# How it was run: as §1
# ETV6 = ETV6 (Homo sapiens, UniProt P41212 1-452); details: protein: recombinant; tags: N-terminal GST; dsDNA, one strand shown
# ETV6, sequence (P41212 whole entry): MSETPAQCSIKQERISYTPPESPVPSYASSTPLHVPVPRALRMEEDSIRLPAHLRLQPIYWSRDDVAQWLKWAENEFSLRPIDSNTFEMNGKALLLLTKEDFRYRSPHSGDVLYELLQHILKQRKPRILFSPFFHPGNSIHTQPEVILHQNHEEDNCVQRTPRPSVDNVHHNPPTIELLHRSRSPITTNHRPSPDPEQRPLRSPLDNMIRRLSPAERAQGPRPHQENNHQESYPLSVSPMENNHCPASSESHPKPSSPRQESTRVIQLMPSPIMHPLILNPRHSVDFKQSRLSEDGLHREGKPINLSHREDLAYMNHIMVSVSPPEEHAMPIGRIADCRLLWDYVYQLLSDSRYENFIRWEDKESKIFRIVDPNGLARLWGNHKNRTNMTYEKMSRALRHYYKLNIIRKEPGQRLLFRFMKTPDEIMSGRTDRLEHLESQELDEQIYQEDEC
# How it was run: as §1
sequence,measurement,setting,value
TTGGTG,binding signal,FEV,"1.22 fold enrichment (6-mer frequency, TF over GST control)"
same,binding signal,ETV5,"1.32 fold enrichment (6-mer frequency, TF over GST control)"
same,binding signal,HSF1,"1.18 fold enrichment (6-mer frequency, TF over GST control)"
same,binding signal,SPIC,"1.32 fold enrichment (6-mer frequency, TF over GST control)"
same,binding signal,ELF4,"1.3 fold enrichment (6-mer frequency, TF over GST control)"
same,binding signal,ELK4,"1.44 fold enrichment (6-mer frequency, TF over GST control)"
same,binding signal,ETV2,"1.52 fold enrichment (6-mer frequency, TF over GST control)"
same,binding signal,ELF3,"1.3 fold enrichment (6-mer frequency, TF over GST control)"
same,binding signal,CRX,"1.28 fold enrichment (6-mer frequency, TF over GST control)"
same,binding signal,ETV1,"1.41 fold enrichment (6-mer frequency, TF over GST control)"
same,binding signal,ERF,"1.28 fold enrichment (6-mer frequency, TF over GST control)"
same,binding signal,ETV3L,"1.25 fold enrichment (6-mer frequency, TF over GST control)"
same,binding signal,ETS2,"1.32 fold enrichment (6-mer frequency, TF over GST control)"
same,binding signal,SPDEF,"1.33 fold enrichment (6-mer frequency, TF over GST control)"
same,binding signal,ETV7,"1.15 fold enrichment (6-mer frequency, TF over GST control)"
same,binding signal,ELF5,"1.27 fold enrichment (6-mer frequency, TF over GST control)"
same,binding signal,ETV3,"1.32 fold enrichment (6-mer frequency, TF over GST control)"
same,binding signal,ETV6,"1.18 fold enrichment (6-mer frequency, TF over GST control)"
